Consider 90 compounds from PMC4336329 (PLoS ONE, 2015).

In all, about 310,000 compounds went through this assay and about 2,200 (0.71%) showed an effect of 50% or more. Effects have a minus sign here. Many of the other results were omitted from the sample, so strong results are more common in it than they were.

Sequence of human ether-à-go-go-related gene (hERG) potassium channel (Q12809 whole entry, looked up): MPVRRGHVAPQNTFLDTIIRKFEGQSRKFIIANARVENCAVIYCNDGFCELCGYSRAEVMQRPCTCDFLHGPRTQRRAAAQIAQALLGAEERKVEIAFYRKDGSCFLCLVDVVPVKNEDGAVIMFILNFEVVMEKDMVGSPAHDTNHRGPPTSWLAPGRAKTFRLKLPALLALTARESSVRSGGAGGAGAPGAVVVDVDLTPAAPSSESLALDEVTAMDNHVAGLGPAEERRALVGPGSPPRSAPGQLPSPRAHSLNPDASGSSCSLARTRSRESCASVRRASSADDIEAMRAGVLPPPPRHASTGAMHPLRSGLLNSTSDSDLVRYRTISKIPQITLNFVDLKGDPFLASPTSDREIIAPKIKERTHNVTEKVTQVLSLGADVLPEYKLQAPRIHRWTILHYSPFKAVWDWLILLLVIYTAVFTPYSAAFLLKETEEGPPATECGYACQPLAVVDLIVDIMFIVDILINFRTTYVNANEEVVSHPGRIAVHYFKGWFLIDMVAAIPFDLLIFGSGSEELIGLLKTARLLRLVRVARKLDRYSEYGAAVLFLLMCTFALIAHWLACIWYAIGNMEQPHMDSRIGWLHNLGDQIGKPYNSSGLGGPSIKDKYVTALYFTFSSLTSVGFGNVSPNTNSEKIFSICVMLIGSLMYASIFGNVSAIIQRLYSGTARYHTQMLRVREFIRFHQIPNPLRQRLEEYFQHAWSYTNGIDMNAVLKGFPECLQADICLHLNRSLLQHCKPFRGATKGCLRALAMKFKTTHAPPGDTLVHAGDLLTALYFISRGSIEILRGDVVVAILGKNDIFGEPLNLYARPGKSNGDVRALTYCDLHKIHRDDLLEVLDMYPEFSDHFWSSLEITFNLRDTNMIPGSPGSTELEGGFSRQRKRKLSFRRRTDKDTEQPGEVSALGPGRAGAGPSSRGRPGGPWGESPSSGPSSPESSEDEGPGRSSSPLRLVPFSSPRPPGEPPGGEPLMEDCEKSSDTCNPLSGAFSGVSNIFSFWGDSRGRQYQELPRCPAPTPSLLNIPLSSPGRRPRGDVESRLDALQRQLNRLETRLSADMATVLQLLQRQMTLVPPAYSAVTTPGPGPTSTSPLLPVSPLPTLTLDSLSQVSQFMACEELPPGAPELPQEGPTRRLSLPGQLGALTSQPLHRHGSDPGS

The assay concerns the target human ether-à-go-go-related gene (hERG) potassium channel (human, UniProt Q12809). The assay is described as follows: primary screen, population patch clamp on CHO cells stably expressing hERG; higher = less effect of the substance.
Turning to `Cc1ccc(CN2CCN(Cc3ccc(OCCO)cc3)CC2CCO)o1` (stereo not drawn), the “hERG current change (%, negative = inhibition) at 1uM” value is on record as 1.83%.
Next, `O=C(O)c1cn(Cc2ccccc2)c2ccccc2c1=O`: -43.6%; `O=C(CSc1nnc(CNC(=O)c2ccccc2)o1)NCc1ccc2c(c1)OCO2`: 4.4%.
Next, `COc1ccc(C2c3ccc4ccccc4c3Oc3ncn(CCO)c(=N)c32)cc1OC` (stereo not drawn): -13.9%; `CC(C)=CCN1CCN(Cc2cccn2-c2nccs2)CC1CCO` (stereo not drawn): -1.62%.
As for `CC(=O)c1ccc(NC(=O)CN2CCC(C(=O)c3ccc(F)cc3)CC2)cc1`, the “hERG current change (%, negative = inhibition) at 1uM” value was 6.3%.
In the case of `CC(C)c1c(C(=O)N/N=C/c2ccccc2C(=O)O)nnn1-c1nonc1N`, the “hERG current change (%, negative = inhibition) at 1uM” value turned out to be 7.36%.
With `COc1ccc(N2CCN(CC(O)COc3ccc(F)cc3)CC2)cc1.Cl` (stereo not drawn), the “hERG current change (%, negative = inhibition) at 1uM” value is on record as -47.8%.
On to `CCOCCCn1c(=N)c(C(=O)NCCN2CCOCC2)cc2c(=O)n3cccc(C)c3nc21`, for which the “hERG current change (%, negative = inhibition) at 1uM” value was determined as -17%.
Next, `Cc1ccc2c(c1)N(C(=O)CCC(=O)NCCCN1CCN(C)CC1)CC(C)O2` (stereo not drawn): 8.82%; `O=C(NCc1ccco1)C1CCCN(S(=O)(=O)c2ccc(-n3cnnn3)cc2)C1` (stereo not drawn): -26.8%; `Cc1nccn1CC(O)COc1ccc([N+](=O)[O-])cc1` (stereo not drawn): -41.3%.
Next, `O=C(O)C(=O)O.O=[N+]([O-])c1ccc(OCCCCN2CCc3ccccc3C2)cc1`: -81.1%; `CN1CCN(C(=O)/C(=C/c2ccc([N+](=O)[O-])cc2)NC(=O)c2ccccc2)CC1`: -90.4%; `Cl.O=C(COc1ccc(Br)cc1CNC1CCCC1)Nc1ccccc1`: -28.2%.
As for `CCOC(=O)c1ccccc1NC(=O)[C@@H]1CCCN1C(=O)OC(C)(C)C`, the “hERG current change (%, negative = inhibition) at 1uM” value turned out to be 3.14%.
Take `O=c1ccc(-c2n[nH]c(=S)n2-c2ccc(F)c(Cl)c2)n[nH]1`: the “hERG current change (%, negative = inhibition) at 1uM” value is 14.8%.
`COc1ccc(CCn2c(=N)c(C(=O)NC3CCCC3)cc3c(=O)n4ccccc4nc32)cc1OC`: the “hERG current change (%, negative = inhibition) at 1uM” value is -46.9%.
Next, `COC(=O)c1cc2ccsc2n1CC(=O)Nc1ccc(N(C)C)cc1`: 5.25%.
Turning to `C/C(=N\NC(=O)c1cccc(F)c1)c1ccc(NC(=O)Cc2ccccc2)cc1`, the “hERG current change (%, negative = inhibition) at 1uM” value is 12.8%.
As for `S=C(Nc1ccccc1)Nc1ccc(Br)cc1`, the “hERG current change (%, negative = inhibition) at 1uM” value is 14.5%.
Next, `Cc1cccn2c(=O)c3cc(C(=O)NCCN4CCOCC4)c(=N)n(Cc4cccnc4)c3nc12`: 9.95%.
With `O=C(CN1C(=O)CSc2ccccc21)N1CCc2ccccc21`, the “hERG current change (%, negative = inhibition) at 1uM” value was 9.93%.
Next, `Cc1cc(C)cc(OCC(O)CN2CCN(Cc3ccc4c(c3)OCO4)CC2)c1.Cl` (stereo not drawn): -67.9%; `Cc1cccc(CN2CCC(C(=O)Nc3cccc(-c4cscn4)c3)CC2)n1`: -4.56%.
Next, `CC(C)CC(=O)N1CCN(S(=O)(=O)c2ccccc2)CC1`: 8.07%; `N#Cc1cncc(-c2ccc3c(c2)OCCOCCOCCOCCOCCO3)n1`: -95.2%; `COc1ccccc1CN1CCC(n2nccc2NC(=O)c2ccccc2Cl)CC1`: -47.2%.
Regarding `CC(Oc1ccccc1)C(=O)NC1CCN(Cc2ccccc2)CC1` (stereo not drawn), the “hERG current change (%, negative = inhibition) at 1uM” value is recorded as -5.84%.
As to `O=C(OCc1ccc([N+](=O)[O-])cc1)c1cc(S(=O)(=O)N2CCCCC2)ccc1N1CCOCC1`, the “hERG current change (%, negative = inhibition) at 1uM” value is listed as -77.9%.
Next, `O=C(Cc1c(F)cccc1Cl)OCN1C(=O)c2ccccc2C1=O`: 17.4%.
Next, `Cl.O=C(CCN1CCOCC1)Nc1ccc(Cl)cc1`: 8.71%; `COCc1cc(CN2CCN(Cc3ccsc3)C(CCO)C2)ccc1OC` (stereo not drawn): -56.6%; `COc1cc2c(cc1OC)C1Cc3ccc(OC)c(OC)c3C[N+]1([O-])CC2` (stereo not drawn): 14.1%.
Next, `O=C1CCCc2c1nn(-c1ccccc1)[n+]2[O-]`: 6.47%.
Consider `Cc1ccc(S(=O)(=O)N2CCN(C(=O)c3cc(S(=O)(=O)N(C)C)ccc3N3CCCC3)CC2)cc1`, for which the “hERG current change (%, negative = inhibition) at 1uM” value was 13.1%.
Next, `CC(=O)N1CCN(c2ccccc2NC(=O)c2ccc(-c3cccc([N+](=O)[O-])c3)o2)CC1`: -81.6%; `Cn1cc(-c2nnnn2-c2ccccc2)c(=O)c2ccccc21`: 1.73%.
Next, `CN(C)Cc1c(O)ccc2occ(C(=O)c3ccccc3)c12`: -16.4%.
Next, `O=C(O)c1nn(-c2cccc(C(F)(F)F)c2)ccc1=O`: 15.1%.
Regarding `Cc1cc(C)c2cc(CN(Cc3ccc4c(c3)OCO4)Cc3nnnn3Cc3ccco3)c(=O)[nH]c2c1`, the “hERG current change (%, negative = inhibition) at 1uM” value is 10.8%.
For `COc1ccc(C2c3ccc(O)cc3Oc3ncn4nc(-c5ccncc5)nc4c32)cc1OC` (stereo not drawn), the “hERG current change (%, negative = inhibition) at 1uM” value was -0.788%.
Next, `Cc1cccc2sc(N(CCCN(C)C)C(=O)COc3ccc(Cl)cc3)nc12.Cl`: -6.98%; `Cc1ccc(C(=O)N/C(=C\c2ccccc2)C(=O)NCc2ccncc2)cc1`: -77.1%; `CCC(=O)OC1(c2ccccc2)C(C)CN(C)CC1C.Cl` (stereo not drawn): 8.82%.
Consider `O=CNc1ccc(OP(=O)(Oc2ccccc2)Oc2ccccc2)cc1`, for which the “hERG current change (%, negative = inhibition) at 1uM” value is given as 1.71%.
Next, `CC1(C)Cc2c(cnn2-c2ccc(F)cc2)C(NC(=O)C2CCC2)C1` (stereo not drawn): -56.8%.
Regarding `COCCOc1cnn(-c2cc(Oc3ccc(C)cc3)ncn2)c(=O)c1Cl`, the “hERG current change (%, negative = inhibition) at 1uM” value is 7.88%.
With `FC(F)(F)c1ccc(-c2noc(CN3CCCN(C4CCCCC4)CC3)n2)cc1`, the “hERG current change (%, negative = inhibition) at 1uM” value was -75.3%.
Next, `O=[N+]([O-])c1ccc(-c2nc(Nc3ccc(O)cc3)c3ccccc3n2)cc1`: 13%; `CCOc1ccccc1CN1CCN(CCCc2ccccc2)CC1CCO` (stereo not drawn): -30%; `Cc1ccc(S(=O)(=O)Nc2ccc3c(c2)nc(CCN2CCN(c4ccccn4)CC2)n3C)cc1`: -80.7%.
Next, `O=C(N/N=C/c1ccc(OC2CSC2)cc1)c1ccccc1`: -0.636%; `CC(=O)NCCc1nc(-c2ccc(Cl)cc2)no1`: 10.3%.
Next, `O=C(NCC1CCCCC1)c1ccc([N+](=O)[O-])cc1`: 8.06%; `CC(=O)c1ccc(NC(=O)COC(=O)c2c[nH]c3ccccc23)cc1`: 14.4%; `O=C(O)c1ccccc1-c1ccccc1C(=O)NCc1ccco1`: 13%.
As for `S=C(Nc1ccc(Cl)cc1)N(CCCN1CCOCC1)Cc1ccco1`, the “hERG current change (%, negative = inhibition) at 1uM” value was found to be -8.98%.
Next, `CCN(CC)CCOC(=O)C(Cc1ccco1)Cc1cccc2ccccc12.O=C(O)C(=O)O` (stereo not drawn): -62.8%; `COc1ccc(NC(=S)N(CCCN2CCCCC2)Cc2cccs2)cc1`: -50.1%; `CN(C)c1ccc(NC(=O)CSc2nc3ccccc3c(=O)n2CC2CCCO2)cc1` (stereo not drawn): 17.3%.
Next, `C=CCn1c(SCCN2CCCC2)nc2c([nH]c3ccccc32)c1=O`: -63.9%; `CN1CCN(CC(O)COc2ccc(Cl)cc2)CC1.Cl` (stereo not drawn): -5.93%.
Next, `CN(C)c1ccc(/C=C(/NC(=O)c2ccccc2)C(=O)NCCCn2ccnc2)cc1`: 16.1%; `Cl.OCCNc1nc(N2CCCCC2)nc2ccccc12`: -18.4%.
Consider `CCOC(=O)/C(N=Nc1sc(C(=O)OC)c(C)c1C(=O)OCC)=C(\O)CCl`, for which the “hERG current change (%, negative = inhibition) at 1uM” value is listed as 14.4%.
`COc1ccc(CNC(=O)CSc2nnc(-c3cccnc3)n2N)cc1`: the “hERG current change (%, negative = inhibition) at 1uM” value is 7.27%.
As for `CCCc1[nH]n(-c2nc3ccccc3s2)c(=O)c1C=NCC(C)C`, the “hERG current change (%, negative = inhibition) at 1uM” value is given as 6.14%.
As to `CC(=O)NC(C(=O)N1CCC(c2nc3ccccc3s2)CC1)C(C)C` (stereo not drawn), the “hERG current change (%, negative = inhibition) at 1uM” value is listed as 8.96%.
In the case of `Br.N=C1c2ccccc2CN1NC(=O)C1CC1`, the “hERG current change (%, negative = inhibition) at 1uM” value was 7.71%.
`C=CCN1C(=O)C(CC(=O)NCC)SC1=Nc1ccccc1CC` (stereo not drawn): the “hERG current change (%, negative = inhibition) at 1uM” value was determined as 11.7%.
For `COc1ccc(-n2c(C)c3c(OC)cccc(=O)c3c2C)cc1`, the “hERG current change (%, negative = inhibition) at 1uM” value was found to be 0.316%.
Next, `Cc1[nH]nc(N)c1-c1ccc(Cl)cc1`: 3.97%; `CCN1CCN(c2ccc(NC(=O)c3ccc(F)cc3)cc2Cl)CC1`: -66.8%; `Fc1ccc(CN2CCCCCCC2)c(F)c1`: 14.2%.
Next, `COc1cccc(NC(=O)NC2(C(F)(F)F)Oc3ccccc3O2)c1`: 8.19%.
Take `O=C(O)CN(Cc1ccco1)S(=O)(=O)c1ccc(F)cc1`: the “hERG current change (%, negative = inhibition) at 1uM” value turned out to be 11.9%.
With `O=C(O)C1=C(OCc2ccc(F)c(F)c2)C(=O)NCC1`, the “hERG current change (%, negative = inhibition) at 1uM” value amounted to 13.4%.
Next, `N=c1c(S(=O)(=O)c2ccc(F)cc2)cc2c(=O)n3ccccc3nc2n1CC1CCCO1` (stereo not drawn): -2.33%; `COc1cccc(C(=O)C2CCCN(C/C=C/c3ccccc3OC)C2)c1` (stereo not drawn): -2.82%.
For `Cc1cc([N+](=O)[O-])ccc1NCc1ccccc1`, the “hERG current change (%, negative = inhibition) at 1uM” value turned out to be 4.76%.
Next, `COC(=O)c1cc(OC)c(OC)cc1NC(=O)C(C)c1ccc([N+](=O)[O-])cc1` (stereo not drawn): 8.84%; `CCOc1ccc(CN(C)CC(O)COC(c2ccc(OC)cc2)c2ccc(OC)cc2)cc1` (stereo not drawn): -81.9%.
Next, `COc1ccc(C(=O)N/N=C/c2ccc(OC)c(CN3CCCc4ccccc43)c2)cc1`: -6.65%; `Cc1ccc(C(=O)NNC(=O)c2n[nH]c(=O)c3ccccc23)cc1C`: 5.71%; `COc1ccc(S(=O)(=O)N2CCOCC2)cc1NC(=O)c1cccc(Cl)c1`: 6.86%.
For the compound `CCOC(=O)C1CCN(C(=O)C2CCN(c3nc4ccc(OC)cc4s3)CC2)CC1`, the “hERG current change (%, negative = inhibition) at 1uM” value is -53.4%.
With `Cc1ccc(C(=O)NCCNS(=O)(=O)c2ccccc2)cc1`, the “hERG current change (%, negative = inhibition) at 1uM” value came out at -1.17%.
Next, `O=C(/C=C/Nc1ccc(F)cc1F)c1cccs1`: 18.4%; `CCOC(=O)CNc1c(-c2ccc(OC)cc2)nc2ccc(Cl)cn12`: -68.4%.
